# According to PubChem BioAssay:
# Where “and” joins values, the source holds several entries; their conditions need not be identical. Identical values can stand only once. The list shows a part of the results. Records with an inconclusive call do not appear. Calls of active or inactive are those of the source.
# Assays:
# [1] = inhibitors of TNFa-induced NFkB p65 translocation, primary screen, imaging, HUVEC, MLSMR starter and 10KST1 sets (AID 438;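 active means inhibition above 20% together with a positive visual image hit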;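 further: compound added about 3h40 before a 20 min TNFalpha stimulation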;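 on inhibition: signal is the nuclear over cytoplasmic p65 intensity ratio per well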); details: HUVEC TNFa-induced p65 nuclear translocation; cell count: measured here: nuclei count (cytotoxicity indicator), at 2.08 µM unless noted; inhibition: at 2 µM, stronger effect = higher value unless noted
# [2] = inhibitors of mutant huntingtin aggregation, primary screen, imaging, exon1htt(103Q)mCFP cells, high-content imaging (AID 483;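 active means visual image review flags a hit and inhibition of aggregation exceeds 20%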;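 further: compound exposure lasted 3 days before fixation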;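 on nuclei count: percent of the per-plate median nuclei count of sample wells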); details: exon1htt(103Q)mCFP cell line, aggregate imaging, at 2 µM; inhibition of aggregation: stronger effect = higher value; nuclei count: measured here: cell count, toxicity
# [3] = inhibitors of E-selectin induction by TNFa, primary screen, imaging, HUVEC, immunofluorescence, MLSMR starter and 10KST1 sets (AID 487;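 active means visually confirmed hit in the image check and inhibition above 20%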;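 on inhibition: signal is fraction of cell area covered by stained E-selectin grains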;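 on nuclei count: 100% = median nuclei count of all wells on the same plate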); details: HUVEC TNFalpha-induced E-selectin immunofluorescence imaging, at 2 µM; inhibition: stronger effect = higher value; nuclei count: measured here: cell number, toxicity
# [4] = DUSP6 inhibitors restoring Erk phosphorylation by chemical complementation, primary imaging in DUSP6-transfected HeLa (AID 609;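 active means compounds giving at least 50% inhibition in the cell-based MKP-3 phosphatase rescue imaging test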;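 on inhibition: phospho-Erk level distribution per well compared with pooled transfected vehicle control wells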); details: HeLa MKP-3 transfected, phospho-Erk imaging KS statistic, at 10 µM
# [5] = target: Dual specificity protein phosphatase 6 (Homo sapiens) (UniProt Q16828); assay: as above; details: HeLa MKP-3 transfected, phospho-Erk imaging KS statistic, at 10 µM, stronger effect = higher value
# [6] = target: Voltage-gated potassium channel subunit beta-2 (Rattus norvegicus) (UniProt P62483); assay: KvBeta enzyme negative modulators, primary screen, biochemical, NADPH fluorescence (AID 622;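 active means fluorescence slope higher than the sample average by over 3 SD, cut at about -0.22 in these data, passing the limit was not always enough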;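 further: slope of raw intensity against log time taken from 70 to 1610 s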); details: recombinant KvBeta, 4-cyanobenzaldehyde reduction, at 10 µM, stronger effect = higher value
# [7] = target: Voltage-gated potassium channel subunit beta-2 (Rattus norvegicus) (UniProt P62483); assay: KvBeta positive modulators, primary screen, biochemical, NADPH fluorescence (AID 623;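 active means NADPH fluorescence slope more negative than the mean of all samples by about 3 SD, 99.7% confidence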;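 further: fluorescence intensity change per second fitted from 20 to 320 s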); details: Recombinant KvBeta, NADPH fluorescence decrease slope, 10 min; at 10 µM; stronger effect = lower value
# [8] = target: Alpha-2C adrenergic receptor (Homo sapiens) (UniProt P18825); assay: modulators of alpha2C/GIRK thallium flux, primary screen, cell-based, HEK293 alpha2C/GIRK1/2 (AID 624;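 active means fluorescence slope after compound addition differing from the mean of all screened samples at 99.7% confidence, in either direction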;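 further: slope of fluorescence ratio to pre-addition baseline per second over 15 to 24 s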); details: thallium flux BTC fluorescence, at 10 µM, actives lie on both sides
# [9] = inhibitors of larval lipid processing in zebrafish, primary screen, whole organism, PED6 fluorescence, gall bladder and intestine (AID 686;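 active means a full or partial loss of lipid-probe fluorescence in the fish gall bladder, intestine or both, judged by eye; inactive means no fluorescence loss, or compound toxic to the fish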;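 further: larvae 5 to 7 days old with five fish per well; signal comes from phospholipase A2 cleavage of quenched PED6 carried via bile; overnight exposure to compound and PED6 before scoring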); details: Zebrafish larvae PED6 lipid processing, fluorescence scoring
# [10] = inhibitors of Chlamydomonas gravitaxis, primary screen, whole organism, Chlamydomonas reinhardtii, WT vs cilia-less mutant, absorbance, 96-well (AID 463189); details: OD600 absorbance, 2 days, at 10 µM, stronger effect = higher value;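 further: 0% = wild type cc124 cells in DMSO and 100% = ciliumless bld1 mutant cells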
# [11] = inhibitors of Sendai virus-induced IRF3 signaling, primary screen, TLR/RLR signaling modifier project, cell-based, Sendai virus stimulus, luciferase, 10K MLSCN set (AID 602276;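 active means inhibition at or above 50% at 10 µM; inactive means inhibition below 50%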;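 further: firefly luciferase from ISG56 promoter only with Renilla not read in this screen; 0% = Sendai virus plus DMSO and 100% = medium plus DMSO without virus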); details: HEK293 RL24 IRF3 luciferase reporter, at 10 µM, stronger effect = higher value
# [12] = inhibitors of poly I:C-induced TLR3 signaling, primary screen, cell-based, poly I:C stimulus, luciferase, 10K MLSCN set (AID 602277;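 active means inhibition of the reporter signal at or above 50%; inactive means inhibition below 50%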); details: HEK293-TLR3 RL24 IRF3 luciferase reporter, at 10 µM, stronger effect = higher value
# [13] = target: Muscarinic acetylcholine receptor M4 (Homo sapiens) (UniProt P08173); assay: compounds altering M4/GIRK thallium flux, either direction, primary screen, M4 allosteric agonist project, cell-based, HEK293 M4/GIRK, BTC-AM (AID 625;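 active means fluorescence slope after compound addition differing from the mean of all tested samples at 99.7% confidence, mostly higher but some lower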;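 further: thallium influx through GIRK channels coupled to M4 in HEK293 cells with BTC-AM dye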); details: at 10 µM, actives lie on both sides
# [14] = target: Solute carrier family 12 member 5 (Homo sapiens) (UniProt Q9H2X9); assay: KCC2 modulators in sodium-free buffer, confirmation, cell-based, HEK293 KCC2, thallium flux, secondary assay (AID 1713;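 active means thallium flux slope above the same plate's solvent-only control mean plus 3 SD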); details: FluoZin2 fluorescence, at 10 µM, stronger effect = higher value
# [15] = target: Solute carrier family 12 member 5 (Homo sapiens) (UniProt Q9H2X9); assay: KCC2 modulators without ouabain present, confirmation, cell-based, HEK293 KCC2, thallium flux, FluoZin2, secondary assay 2 (AID 1715;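 active means thallium flux slope more than 3 SD above or below the plate's solvent-only control mean, mostly below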;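 further: raw slope with 0.1% DMSO as baseline and bumetanide as block control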); details: HEK293-KCC2, thallium flux FluoZin2 fluorescence; at 10 µM; actives lie on both sides
# [16] = thallium flux modulation in parental HEK cells, confirmation, counter-screen for KCC2 modulator project, cell-based, counterscreen 1 (AID 1716;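 active means thallium flux rate significantly above the same plate's solvent-only control wells, beyond their mean plus 3 SD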); details: HEK293 parental cells, thallium flux FluoZin2, ouabain; at 10 µM; baseline-ratio fluorescence slope, 10–20 s after thallium
# [17] = target: Solute carrier family 12 member 5 (Homo sapiens) (UniProt Q9H2X9); assay: KCC2 inhibitors and activators, ouabain retest, confirmation, HEK-KCC2 cells (AID 1717;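 active means thallium flux slope beyond 3 SD from same-plate DMSO control mean in most replicates, usually higher, sometimes lower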;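 further: slope of initial-normalized fluorescence between seconds 10 and 20 after thallium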); details: HEK293-KCC2, thallium flux FluoZin2 fluorescence, at 10 µM, bidirectional: low = inhibitor, high = activator
# PubChem AID 1714 = details: HEK293-KCC2 + bumetanide/ouabain, thallium flux FluoZin2; at 10 µM; stronger effect = higher value
# [18] = native HEK Tl+ uptake effects, second counter-screen – HEK cells, counterscreen 2, counter-screen for KCC2 modulator project, confirmation (AID 1718;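 active means thallium flux slope above the same plate's solvent-control mean plus 3 SD in both duplicate wells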;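 further: run without ouabain in cells lacking the KCC2 cotransporter; slope of fluorescence scaled to its starting value between 10 and 20 s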); details: HEK293 parental, thallium flux FluoZin-2 fluorescence slope; at 10 µM
# [19] = measured here: cell density z-score
# [20] = measured here: nuclear c-Myc green intensity z-score
# [21] = measured here: nuclear pErk red intensity z-score, stronger effect = higher value
# Sequence of Voltage-gated potassium channel subunit beta-2 (Rattus norvegicus) (P62483 whole entry, looked up): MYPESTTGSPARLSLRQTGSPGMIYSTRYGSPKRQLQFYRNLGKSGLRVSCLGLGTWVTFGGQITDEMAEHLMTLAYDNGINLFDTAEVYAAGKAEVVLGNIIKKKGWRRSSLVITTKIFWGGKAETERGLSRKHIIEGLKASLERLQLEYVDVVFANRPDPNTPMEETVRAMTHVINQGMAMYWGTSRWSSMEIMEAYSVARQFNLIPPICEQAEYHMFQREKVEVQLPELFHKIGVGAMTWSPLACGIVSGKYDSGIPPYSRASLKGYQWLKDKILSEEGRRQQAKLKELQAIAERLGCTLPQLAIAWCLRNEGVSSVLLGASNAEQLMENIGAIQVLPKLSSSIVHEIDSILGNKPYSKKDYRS
# Sequence of Alpha-2C adrenergic receptor (Homo sapiens) (P18825 whole entry, looked up): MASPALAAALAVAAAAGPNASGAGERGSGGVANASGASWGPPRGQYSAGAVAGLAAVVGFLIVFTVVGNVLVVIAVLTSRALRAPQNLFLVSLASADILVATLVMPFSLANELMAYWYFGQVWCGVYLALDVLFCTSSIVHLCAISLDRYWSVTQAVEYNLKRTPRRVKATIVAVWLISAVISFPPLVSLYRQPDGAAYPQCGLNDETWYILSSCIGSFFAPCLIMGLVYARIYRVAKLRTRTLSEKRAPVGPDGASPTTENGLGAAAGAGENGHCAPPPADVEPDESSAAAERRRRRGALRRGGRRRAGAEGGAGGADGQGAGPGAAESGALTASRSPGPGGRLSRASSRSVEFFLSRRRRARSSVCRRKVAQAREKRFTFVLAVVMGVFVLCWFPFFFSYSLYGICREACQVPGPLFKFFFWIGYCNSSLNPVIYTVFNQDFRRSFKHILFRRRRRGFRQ
# Sequence of Dual specificity protein phosphatase 6 (Homo sapiens) (Q16828 whole entry, looked up): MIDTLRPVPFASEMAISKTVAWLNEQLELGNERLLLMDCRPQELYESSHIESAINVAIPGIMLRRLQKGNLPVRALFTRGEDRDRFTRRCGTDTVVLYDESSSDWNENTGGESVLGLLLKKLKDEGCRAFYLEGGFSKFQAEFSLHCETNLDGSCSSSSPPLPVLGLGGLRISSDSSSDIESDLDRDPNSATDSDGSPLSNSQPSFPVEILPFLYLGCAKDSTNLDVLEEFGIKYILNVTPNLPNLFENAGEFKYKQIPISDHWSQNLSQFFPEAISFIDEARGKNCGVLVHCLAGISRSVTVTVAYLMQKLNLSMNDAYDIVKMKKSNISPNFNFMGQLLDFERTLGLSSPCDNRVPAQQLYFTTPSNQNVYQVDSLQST
# Sequence of Solute carrier family 12 member 5 (Homo sapiens) (Q9H2X9 whole entry, looked up): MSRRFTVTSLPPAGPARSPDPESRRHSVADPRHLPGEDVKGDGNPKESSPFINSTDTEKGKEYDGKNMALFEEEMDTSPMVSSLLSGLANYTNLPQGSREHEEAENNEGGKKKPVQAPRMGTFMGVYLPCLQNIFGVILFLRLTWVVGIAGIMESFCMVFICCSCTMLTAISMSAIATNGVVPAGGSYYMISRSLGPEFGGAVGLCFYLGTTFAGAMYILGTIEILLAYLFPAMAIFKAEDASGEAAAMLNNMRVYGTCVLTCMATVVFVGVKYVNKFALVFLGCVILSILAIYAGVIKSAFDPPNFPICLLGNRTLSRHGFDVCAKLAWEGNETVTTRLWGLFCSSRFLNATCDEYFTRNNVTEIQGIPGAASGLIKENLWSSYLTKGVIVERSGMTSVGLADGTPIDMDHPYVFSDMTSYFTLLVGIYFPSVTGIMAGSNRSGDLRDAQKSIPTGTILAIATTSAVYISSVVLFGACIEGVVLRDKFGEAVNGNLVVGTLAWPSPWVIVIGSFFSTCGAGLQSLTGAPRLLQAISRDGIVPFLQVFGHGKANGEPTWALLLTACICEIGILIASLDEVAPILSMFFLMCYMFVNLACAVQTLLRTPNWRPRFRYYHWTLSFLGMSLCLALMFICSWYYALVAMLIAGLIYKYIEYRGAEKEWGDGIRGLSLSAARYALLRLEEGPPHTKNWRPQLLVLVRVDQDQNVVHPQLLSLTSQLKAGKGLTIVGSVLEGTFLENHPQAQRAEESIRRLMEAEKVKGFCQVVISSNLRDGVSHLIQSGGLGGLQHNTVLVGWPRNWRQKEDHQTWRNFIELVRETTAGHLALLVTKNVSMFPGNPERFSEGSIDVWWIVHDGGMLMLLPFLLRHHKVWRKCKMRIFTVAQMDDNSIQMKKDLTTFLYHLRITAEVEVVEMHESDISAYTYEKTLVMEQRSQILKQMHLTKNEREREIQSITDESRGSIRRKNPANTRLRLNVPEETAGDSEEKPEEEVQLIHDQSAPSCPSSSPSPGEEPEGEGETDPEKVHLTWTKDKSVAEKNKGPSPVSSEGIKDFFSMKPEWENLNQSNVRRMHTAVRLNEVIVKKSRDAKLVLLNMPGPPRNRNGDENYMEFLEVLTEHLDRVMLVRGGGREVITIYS
# Sequence of Muscarinic acetylcholine receptor M4 (Homo sapiens) (P08173 whole entry, looked up): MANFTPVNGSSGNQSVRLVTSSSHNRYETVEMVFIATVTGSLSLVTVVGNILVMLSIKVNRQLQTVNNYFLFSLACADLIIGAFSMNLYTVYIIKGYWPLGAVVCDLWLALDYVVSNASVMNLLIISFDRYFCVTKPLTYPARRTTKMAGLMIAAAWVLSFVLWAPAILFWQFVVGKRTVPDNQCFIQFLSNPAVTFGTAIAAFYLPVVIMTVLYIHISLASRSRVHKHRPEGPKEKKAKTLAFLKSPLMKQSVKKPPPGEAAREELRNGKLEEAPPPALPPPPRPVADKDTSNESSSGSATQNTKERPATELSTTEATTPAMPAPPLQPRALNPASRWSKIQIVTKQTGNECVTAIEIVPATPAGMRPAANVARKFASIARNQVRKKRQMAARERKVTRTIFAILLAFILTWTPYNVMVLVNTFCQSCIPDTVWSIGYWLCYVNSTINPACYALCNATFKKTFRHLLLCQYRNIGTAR
smiles,measurement,setting,value
NCC1(CC(=O)O)CCCCC1,cell count,[1],645
same,inhibition,[1],-5.2% (inactive)
same,inhibition of aggregation,[2],-6.5% (inactive)
same,nuclei count,[2],100%
same,inhibition,[3],-78.6% (inactive)
same,nuclei count,[3],116%
same,z-score,[4]; [19],-0.493
same,z-score,[4]; [20],0.124
same,z-score,[4]; [21],-0.808
same,inhibition,[5],1.38% (inactive)
same,fluorescence slope,[6],-0.493 (inactive)
same,NADPH fluorescence slope,[7],-3.2e-05 (inactive)
same,slope,[8],0.00518 (inactive)
same,outcome,[9],inactive
same,inhibition,[10],4.56% (inactive) and -5.83% (inactive)
same,inhibition,[11],-3.61% (inactive)
same,inhibition,[12],3.7% (inactive)
Cc1ccc2c(c1)[C@@H]1CN(C)CC[C@@H]1N2C(=O)Nc1cccc(C(F)(F)F)c1,cell count,[1],378
same,inhibition,[1],-9.8% (inactive)
same,inhibition of aggregation,[2],-11.2% (inactive)
same,nuclei count,[2],94.1%
same,inhibition,[3],-93.8% (inactive)
same,nuclei count,[3],95.7%
same,z-score,[4]; [19],1.48
same,z-score,[4]; [20],0.568
same,z-score,[4]; [21],0.647
same,inhibition,[5],-4.78% (inactive)
same,fluorescence slope,[6],-0.508 (inactive)
same,NADPH fluorescence slope,[7],-0.000528 (active)
same,slope,[8],0.0079 (inactive)
same,inhibition,[10],4.34% (inactive)
same,inhibition,[11],20.1% (inactive)
same,inhibition,[12],23.5% (inactive)
C[N+]1(C)CCc2cc3c(cc2[C@H]1[C@@H]1OC(=O)c2c1ccc1c2OCO1)OCO3,cell count,[1],633
same,inhibition,[1],1.1% (inactive)
same,inhibition of aggregation,[2],-10.4% (inactive)
same,nuclei count,[2],110%
same,inhibition,[3],-58% (inactive)
same,nuclei count,[3],109%
same,z-score,[4]; [19],0.571
same,z-score,[4]; [20],-0.122
same,z-score,[4]; [21],-0.447
same,inhibition,[5],19.2% (inactive)
same,fluorescence slope,[6],-0.486 (inactive)
same,NADPH fluorescence slope,[7],-3.8e-05 (inactive)
same,slope,[8],0.00504 (inactive)
same,inhibition,[10],6.58% (inactive) and 16.9% (inactive)
same,inhibition,[11],12.6% (inactive)
same,inhibition,[12],45.3% (inactive)
O=C1NC(=O)C(C/C=C/c2ccccc2)C(=O)N1,cell count,[1],678
same,inhibition,[1],-2.2% (inactive)
same,inhibition,[3],29.3% (inactive)
same,nuclei count,[3],154%
same,z-score,[4]; [19],0.051
same,z-score,[4]; [20],0.145
same,z-score,[4]; [21],0.14
same,inhibition,[5],16.5% (inactive)
same,fluorescence slope,[6],-0.473 (inactive)
same,NADPH fluorescence slope,[7],-4.7e-05 (inactive)
same,fluorescence slope,[13],0.00573 (inactive)
same,outcome,[9],inactive
same,normalised thallium flux (F/F0 slope),[14],0.00969 (inactive)
same,normalized thallium flux,[15],0.0324 (inactive)
same,thallium flux rate (normalised fluorescence),[16],0.0082 (inactive)
same,"raw Tl+ flux slope (below DMSO = inhibition, above = activation)",[17],0.0194 (inactive)
same,inhibition,[10],-5.46% (inactive)
CC[N+]1(C)CCCC(OC(=O)C(O)(c2ccccc2)c2ccccc2)C1 (centres undefined),cell count,[1],672
same,inhibition,[1],-11.6% (inactive)
same,inhibition of aggregation,[2],-2.7% (inactive)
same,nuclei count,[2],107%
same,inhibition,[3],-116% (inactive)
same,nuclei count,[3],119%
same,z-score,[4]; [19],1.46
same,z-score,[4]; [20],-0.0245
same,z-score,[4]; [21],-0.802
same,inhibition,[5],5.42% (inactive)
same,fluorescence slope,[6],-0.46 (inactive)
same,NADPH fluorescence slope,[7],-4.6e-05 (inactive)
same,slope,[8],0.0046 (inactive)
same,outcome,[9],inactive
same,inhibition,[10],-2.15% (inactive)
same,inhibition,[11],-2.74% (inactive)
same,inhibition,[12],37.1% (inactive)
COc1cc(-n2c(=S)[nH]c3ccc(C)cc3c2=O)c(Cl)cc1Cl,normalised thallium flux (F/F0 slope),[14],0.0155 (active)
same,normalized thallium flux,PubChem AID 1714,0.0563 (active)
same,normalized thallium flux,[15],0.0344 (inactive)
same,thallium flux rate (normalised fluorescence),[16],0.0674 (active)
same,"raw Tl+ flux slope (below DMSO = inhibition, above = activation)",[17],0.0437 (active)
same,thallium flux slope,[18],0.0196 (active)
CC(=O)[C@H]1CC[C@H]2[C@@H]3CC[C@H]4C[C@H](O)CC[C@]4(C)[C@H]3C(=O)C[C@]12C,cell count,[1],549
same,inhibition,[1],-11.5% (inactive)
same,inhibition of aggregation,[2],17.3% (inactive)
same,nuclei count,[2],94.7%
same,inhibition,[3],-98.9% (inactive)
same,nuclei count,[3],100%
same,z-score,[4]; [19],-1.19
same,z-score,[4]; [20],-0.45
same,z-score,[4]; [21],1.1
same,inhibition,[5],-6.41% (inactive)
same,fluorescence slope,[6],-0.534 (inactive)
same,NADPH fluorescence slope,[7],-4.5e-05 (inactive)
same,slope,[8],0.00562 (inactive)
same,outcome,[9],inactive
same,inhibition,[10],5.76% (inactive) and -1.15% (inactive)
same,inhibition,[11],10.2% (inactive)
same,inhibition,[12],20.7% (inactive)
O=C(O)CCCc1ccc(N(CCCl)CCCl)cc1,cell count,[1],498
same,inhibition,[1],-7.2% (inactive)
same,inhibition of aggregation,[2],4.2% (inactive)
same,nuclei count,[2],94.5%
same,inhibition,[3],-70% (inactive)
same,nuclei count,[3],127%
same,z-score,[4]; [19],0.122
same,z-score,[4]; [20],-0.24
same,z-score,[4]; [21],-0.885
same,inhibition,[5],12.4% (inactive)
same,fluorescence slope,[6],-0.493 (inactive)
same,NADPH fluorescence slope,[7],-0.000123 (inactive)
same,slope,[8],0.00534 (inactive)
same,inhibition,[10],5.31% (inactive) and 14% (inactive)
same,inhibition,[11],-6.04% (inactive)
same,inhibition,[12],-10.8% (inactive)
CC(C)C(=O)N1CCN(CCN=Cc2c(O)n(C)c(=O)n(C)c2=O)CC1,cell count,[1],517
same,inhibition,[1],-3.1% (inactive)
same,inhibition of aggregation,[2],-28.7% (inactive)
same,nuclei count,[2],138%
same,inhibition,[3],-78.2% (inactive)
same,nuclei count,[3],112%
same,z-score,[4]; [19],0.289
same,z-score,[4]; [20],-1.08
same,z-score,[4]; [21],0.644
same,inhibition,[5],1.9e-07% (inactive)
same,fluorescence slope,[6],-0.5 (inactive)
same,NADPH fluorescence slope,[7],-3.4e-05 (inactive)
same,slope,[8],0.00563 (inactive)
same,outcome,[9],inactive
same,inhibition,[10],33.6% (inactive)
same,inhibition,[11],-6.82% (inactive)
same,inhibition,[12],-2.86% (inactive)
CC1=NOC2(C)Nc3ncnn3C(c3ccccc3)C12 (centres undefined),cell count,[1],604
same,inhibition,[1],-11.4% (inactive)
same,inhibition of aggregation,[2],21% (inactive)
same,nuclei count,[2],85%
same,inhibition,[3],-129% (inactive)
same,nuclei count,[3],145%
same,z-score,[4]; [19],0.203
same,z-score,[4]; [20],0.546
same,z-score,[4]; [21],1.46
same,inhibition,[5],1.98% (inactive)
same,fluorescence slope,[6],-0.454 (inactive)
same,NADPH fluorescence slope,[7],-5.1e-05 (inactive)
same,slope,[8],0.00521 (inactive)
same,fluorescence slope,[13],0.00509 (inactive)
same,outcome,[9],inactive
same,inhibition,[10],2.9% (inactive)
same,inhibition,[11],-5.02% (inactive)
same,inhibition,[12],6.14% (inactive)
CC(=O)[C@@]1(O)CC[C@H]2[C@@H]3CC=C4C[C@@H](O)CC[C@]4(C)[C@H]3CC[C@@]21C,cell count,[1],618
same,inhibition,[1],-10.4% (inactive)
same,inhibition of aggregation,[2],4% (inactive)
same,nuclei count,[2],99.3%
same,inhibition,[3],-57.3% (inactive)
same,nuclei count,[3],129%
same,z-score,[4]; [19],-0.0512
same,z-score,[4]; [20],-0.687
same,z-score,[4]; [21],-0.36
same,inhibition,[5],7.39% (inactive)
same,fluorescence slope,[6],-0.451 (inactive)
same,NADPH fluorescence slope,[7],-5.3e-05 (inactive)
same,slope,[8],0.00537 (inactive)
same,outcome,[9],inactive
same,inhibition,[10],-4.89% (inactive)
same,inhibition,[11],9% (inactive)
same,inhibition,[12],26.8% (inactive)
